Shown are actives, neighbours in structure and some others; about 2.3% of the full set was active somewhere.
A549 tox: counter-screen for Nrf2 inhibitors: cytotoxicity in A549 cells; A549 ARE-Fluc cells, CellTiter-Fluor viability, 18-24 h; Potency, µM (top dose mostly 46 µM), inactives show top-dose activity change, negative = cytotoxicity, most hits filed as inhibitors; 390,000 compounds, 0.16% hits; also: potency is read from the fitted curve at half-maximal effect; % is scaled to controls: 0 for no effect and ±100 for the full control effect
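A549 ARE-Fluc cells in 5% FBS OPTI-MEM, 5000 cells/well, rested 2 h then exposed to compounds in concentration-response for 18-24 h at 37 °C. Viability by CellTiter-Fluor fluorescence (Ex 405/Em 525) after 30 min; luciferase luminescence (BugLite, 15 min, RT) read afterwards.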
Nrf2 inh: Nrf2 pathway inhibition; A549 ARE-Fluc reporter, luciferase luminescence, 18-24 h; Potency, µM (doses to about 46 µM), for inactives: at the top dose activity change, negative = inhibition, actives largely listed as inhibitors; 360,000 compounds, 2.1% hits; also: potency is read from the fitted curve at half-maximal effect; % is scaled to controls: 0 for no effect and ±100 for the full control effect; nearly all actives have a fitted effect of over 60% in size
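Nrf2 function is reported as luminescence of an ARE-controlled luciferase in A549 cells. Compounds were tested at several concentrations, and a CellTiter-Fluor read on the same wells flagged cytotoxicity.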
IL-2 act: activators of IL-2. IL-2 activation reporter assay, cell-based qHTS; stimulated with anti-CD3/CD4/CD28 beads; in transgenic mouse T cells. activation, % (series mostly up to about 46 µM). 360,000 compounds, 0.065% hits. AID 652025; in the data active = activation above about 50%; inconclusive = mostly about 30% to 49%; also: 0% is about no effect
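Unstimulated transgenic mouse T cells preincubated 60 min with compound, then stimulated with anti-CD3/anti-CD4-coated beads plus anti-CD28 for 18 h at 37 degrees C. IL-2 response read as EGFP and DsRed fluorescence by plate cytometry.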
Nrf2 activator: Nrf2 pathway activation; Potency, µM (highest dose often 46.1 µM), inactives show at the top dose activation, actives largely listed as activators; AREc32 ARE-luciferase reporter (MCF7-derived line), luminescence, 24 h; 410,000 compounds, 0.31% hits; also: potency is read from the fitted curve at half-maximal effect; % of control where 0% means no effect; nearly all actives have a fitted effect of over 65% in size
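ARE-driven firefly luciferase activity in AREc32 cells measured after a 24 hr compound exposure at 37 deg C, using Steady-Glo reagent and a 30 min room-temperature hold.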
An asterisk follows results filed as active; ? = inconclusive; · = not tested or not shown; [ ] = another dose, or the depositor's remark. Unless noted, calls follow the shape of the dose curve; as a rule, active = well fitted curve in the direction sought with a large enough effect; inconclusive = small, poorly fitted or top-dose-only effect, or another doubt; inactive = no such curve, though single readings can be large; an effect the other way counts as inactive or inconclusive.

SMILES	A549 tox	Nrf2 inh	IL-2 act	Nrf2 activator
O=C1C(Cl)=C(N2CCN(c3ccccc3[N+](=O)[O-])CC2)C(=O)c2ccccc21	-22%	1%	-4	7.9µM*
COc1ccccc1N1CCN(c2ncnc3c2nc2n3CCCC2)CC1	-16%	21µM*	·	0%
Cc1cc(C)cc(Oc2coc3c(CN4CCN(C)CC4)c(O)ccc3c2=O)c1	-5%	1%	·	1%
C/C(=N\Nc1ccc(F)cc1F)c1ccccc1O	-5%	?	0	27%
COc1ccc(OC)c(NS(=O)(=O)c2ccc(NC(=O)C3COc4ccccc4O3)cc2)c1 (configuration not stated)	-20%	16µM*	-2	0%
COc1ccc(C(=O)N2N=C(c3cccs3)CC2c2ccccc2O)cc1 (configuration not stated)	?	18µM*	-1	7%
Cc1c(P(=S)(c2ccccc2)c2ccccc2)[n+]2ccccc2n1Cc1ccccc1	3%	-18%	·	·
CCC1CCCCN1C(=O)Cn1c(=O)n(-c2ccc(Cl)c(Cl)c2)c(=O)c2c(C)c(C(=O)N(C)C)sc21 (configuration not stated)	1%	·	·	6%
Cc1ccc(C)c(NC(=O)COc2coc(CN3CCc4ccccc4C3)cc2=O)c1	-5%	10µM*	-3	-1%
Cc1nc2cc(-c3ccccc3)sc2c(=O)n1N	0%	4.1µM*	0	0%
CC(C)Cn1c2c(c(O)c(C(=O)Nc3nccs3)c1=O)CCCC2	-11%	21µM*	-2	0%
CN(Cc1ccccc1)c1ccc(C(CC(N)=O)NC(=O)c2ccccc2)cc1[N+](=O)[O-] (configuration not stated)	?	10µM*	-2	0%
O=C(c1cc2c(Cl)nc3ccccc3c2s1)N1CCCCC1	-4%	7%	·	6%
COc1ccccc1CNC(=O)Cn1c(-c2ccc(F)cc2)cc(C(C)=O)c1C	10%	·	·	-1%
CCC(NC(=O)c1cc(COc2cc(C)c(Cl)c(C)c2)on1)c1ccncc1 (configuration not stated)	-2%	8%	-1	7%
Cc1ccc2nc(CSc3nnc(NC(=O)COc4ccccc4F)s3)cc(=O)n2c1	-11%	·	·	0%
Cc1ccc(-c2nc(NC(=O)CSc3nnc4scc(-c5ccccc5)n34)ns2)cc1	?	21µM*	-3	3%
COc1ccc(-c2cn(-c3ccc(C)cc3)c(S(=O)(=O)CC(=O)Nc3ccc(F)cc3)n2)cc1	-20%	?	·	6%
COc1ccc(NCc2n[nH]c(=O)c3ccccc23)cc1	-1%	-27%	-1	0%
COc1ccccc1N=Nc1nc(-c2ccccc2)c(-c2ccccc2)[nH]1	?	18µM*	-2	4%
O=C(CSc1nc2c(c(=O)[nH]1)CCC2)Nc1cccc(O)c1	13%	-11%	·	0%
CCOC(=O)Cc1csc(-n2sc3ccccc3c2=O)n1	1%	14%	0	11%
CC1(C)CC(=O)C=C(C(=O)N2CCCC(C(=O)c3cccc(C(F)(F)F)c3)C2)O1 (configuration not stated)	?	9.2µM*	-1	1%
Cc1cc(C)c(-c2csc(NC(=O)C3=NN(c4ccccc4)C(=O)CC3)n2)c(C)c1	-12%	?	-4	7%
CNc1snc(C)c1C(=O)OCC(=O)c1cc(F)ccc1OC	-8%	12µM*	-1	?
SMILES	A549 tox	Nrf2 inh	IL-2 act	Nrf2 activator
CC(=O)c1c(C)oc2ccc(N(C(=O)c3ccncc3)S(=O)(=O)c3ccc(C)cc3C)cc12	4%	?	·	1%
Cc1nc(N2CCCCCC2)c2ccccc2n1	-10%	18µM*	0	1%
CCCOc1ccc(-c2nonc2NC(=O)c2ccco2)cc1OCCC	0%	?	·	14%
Cc1ccc(NC(=O)CN2C=NS(=O)(=O)c3ccccc32)c(C)c1	11%	·	·	0%
O=C(c1ccccc1)c1ccc2nc(-c3ccc(NC(=O)c4ccccc4F)cc3)[nH]c2c1	?	10µM*	0	0%
CCN(C(=O)COC(=O)/C=C/c1nc2ccccc2s1)c1c(N)n(Cc2ccccc2)c(=O)[nH]c1=O	9%	-19%	0	13µM*
Cc1cc(NC(=O)CS(=O)(=O)c2cn(Cc3ccccc3Cl)c3ccccc23)no1	-17%[1.84 µM]	26µM*	0	-1%
Oc1ccc(Cl)c(CN2CCN(c3ncc(Cc4ccccc4)cn3)CC2)c1	·	·	-1	·
NS(=O)(=O)c1ccc(N=Nc2c(-c3ccccc3)[nH]n(-c3nc(-c4ccccc4)cs3)c2=O)cc1	?	4.6µM*	-2	2%
Cc1cccc(Sc2ccc([N+](=O)[O-])cc2[N+](=O)[O-])n1	-13%	4%	-2	?
Cc1ccsc1C1C=C(c2cccc(Br)c2)Nc2ncnn21 (configuration not stated)	-4%	-11%	0	7.9µM*
O=C1N/C(=C/c2ccc(N3CCCC3)cc2)C(=O)N1c1ccccc1	-9%	?	157*	8%
CCN(CC)c1ccc(S(=O)(=O)N2CCOCC2)cc1NC(=O)CSc1ccccc1	0%	-15%	-5	2%
COc1ccc(/C=C/c2ccncc2)cc1	-5%	?	-1	3%
Clc1cccc(-c2nnc(SCc3nc4ccccc4[nH]3)n2Cc2ccco2)c1	-17%	-20%	-3	3%
CCc1nc2c(OCc3cccc(Cl)c3)cccn2c1N(C)C(=O)C(C)C	·	·	0	3%
Cc1ccc2nc(/N=C(\N)NC(=O)NC3CCCCC3)nc(C)c2c1	23µM*	8.2µM*	-4	5%
CCC(=O)Nc1ccc(OCc2cc(C3Nc4ccccc4C(=O)N3Cc3ccccc3)ccc2OC)cc1 (configuration not stated)	-10%	?	·	·
O=S1(=O)C=C(Sc2nc3ccccc3s2)c2ccccc21	23µM*	18µM*	-2	-2%
Cc1c(Cl)cccc1NC(=O)Cn1c(=O)n(Cc2nc(-c3ccccc3)no2)c(=O)c2cc3c(cc21)OCO3	5%	?	·	0%
COc1ccccc1/C=C/C(=O)Nc1ccc(N2CCOCC2)cc1	-23%	12µM*	0	0%
Cc1ccc2c(c1)cc(C(=O)Nc1ccc(F)cc1F)n2C	-5%	25%	·	7%
O=C(Nc1ccc2oc(-c3cccnc3)nc2c1)c1ccc(-c2ccccc2OC(F)(F)F)o1	-2%	0.65µM*	·	5%
Cc1cccc(COCC(Cc2ccccc2)N2CCN(C(=O)c3ccc(Cl)c(Cl)c3)CCC2=O)c1 (configuration not stated)	-4%	-13%	-1	0%
COc1ccc2cc(/C=C3\SC(=S)NC3=O)c(N3CCOCC3)nc2c1	18µM*	21µM*	-4	2%

Assay outcomes as filed in PubChem BioAssay.
